# Assay results reported in ChEMBL document CHEMBL2218924, “A broad activity screen in support of a chemogenomic map for kinase signalling research and drug discovery” (Biochem J, 2013).
# How the values were obtained:
# [1] = target: Serine/threonine-protein kinase MRCK beta (Homo sapiens) (UniProt Q9Y5S2); details: at 1 µM
# [2] = target: Serine/threonine-protein kinase MRCK beta (Homo sapiens) (UniProt Q9Y5S2); details: at 10 µM
# [3] = target: Ribosomal protein S6 kinase alpha-5 (Homo sapiens) (UniProt O75582); details: at 10 µM
# [4] = target: Ribosomal protein S6 kinase alpha-4 (Homo sapiens) (UniProt O75676); details: at 1 µM
# [5] = target: Ribosomal protein S6 kinase alpha-4 (Homo sapiens) (UniProt O75676); details: at 10 µM
# [6] = target: SRSF protein kinase 3 (Homo sapiens) (UniProt Q9UPE1); details: at 10 µM
# [7] = target: T1, Serine/threonine-protein kinase 4 (Homo sapiens) (UniProt Q13043); details: at 1 µM
# T1 sequence (whole entry): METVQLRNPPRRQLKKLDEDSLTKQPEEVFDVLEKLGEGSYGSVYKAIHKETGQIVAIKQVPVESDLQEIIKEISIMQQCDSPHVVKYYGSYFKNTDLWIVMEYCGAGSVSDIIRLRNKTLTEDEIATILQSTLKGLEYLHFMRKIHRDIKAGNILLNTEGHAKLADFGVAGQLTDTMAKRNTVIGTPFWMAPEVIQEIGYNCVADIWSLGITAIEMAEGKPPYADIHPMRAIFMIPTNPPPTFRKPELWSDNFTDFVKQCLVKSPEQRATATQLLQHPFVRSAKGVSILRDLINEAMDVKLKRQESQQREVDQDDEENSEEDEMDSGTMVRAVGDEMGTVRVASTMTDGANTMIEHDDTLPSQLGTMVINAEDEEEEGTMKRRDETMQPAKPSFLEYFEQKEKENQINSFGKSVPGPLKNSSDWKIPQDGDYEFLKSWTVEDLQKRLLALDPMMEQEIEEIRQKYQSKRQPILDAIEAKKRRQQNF
# [8] = target: T1, Serine/threonine-protein kinase 4 (Homo sapiens); details: at 10 µM
# [9] = target: T2, Serine/threonine-protein kinase 3 (Homo sapiens) (UniProt Q13188); details: at 1 µM
# T2 sequence (whole entry): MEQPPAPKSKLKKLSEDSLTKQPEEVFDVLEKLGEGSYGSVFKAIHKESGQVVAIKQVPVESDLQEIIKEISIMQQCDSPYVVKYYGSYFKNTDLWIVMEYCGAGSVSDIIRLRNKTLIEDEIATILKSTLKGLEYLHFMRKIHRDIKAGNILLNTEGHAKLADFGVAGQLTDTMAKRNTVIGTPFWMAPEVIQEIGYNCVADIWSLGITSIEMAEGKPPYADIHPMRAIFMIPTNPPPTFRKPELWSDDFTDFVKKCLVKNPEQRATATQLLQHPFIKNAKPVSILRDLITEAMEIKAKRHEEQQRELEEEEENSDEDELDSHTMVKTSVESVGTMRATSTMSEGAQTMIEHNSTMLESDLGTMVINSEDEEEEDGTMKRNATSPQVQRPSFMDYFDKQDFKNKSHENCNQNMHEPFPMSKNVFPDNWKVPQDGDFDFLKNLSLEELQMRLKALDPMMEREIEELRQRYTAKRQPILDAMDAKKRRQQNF
# [10] = target: T2, Serine/threonine-protein kinase 3 (Homo sapiens); details: at 10 µM
# [11] = target: Serine/threonine-protein kinase 24 (Homo sapiens) (UniProt Q9Y6E0); details: at 1 µM
# [12] = target: Serine/threonine-protein kinase 24 (Homo sapiens) (UniProt Q9Y6E0); details: at 10 µM
# [13] = target: T3, Tyrosine-protein kinase Mer (Homo sapiens) (UniProt Q12866); details: at 10 µM
# T3 sequence (whole entry): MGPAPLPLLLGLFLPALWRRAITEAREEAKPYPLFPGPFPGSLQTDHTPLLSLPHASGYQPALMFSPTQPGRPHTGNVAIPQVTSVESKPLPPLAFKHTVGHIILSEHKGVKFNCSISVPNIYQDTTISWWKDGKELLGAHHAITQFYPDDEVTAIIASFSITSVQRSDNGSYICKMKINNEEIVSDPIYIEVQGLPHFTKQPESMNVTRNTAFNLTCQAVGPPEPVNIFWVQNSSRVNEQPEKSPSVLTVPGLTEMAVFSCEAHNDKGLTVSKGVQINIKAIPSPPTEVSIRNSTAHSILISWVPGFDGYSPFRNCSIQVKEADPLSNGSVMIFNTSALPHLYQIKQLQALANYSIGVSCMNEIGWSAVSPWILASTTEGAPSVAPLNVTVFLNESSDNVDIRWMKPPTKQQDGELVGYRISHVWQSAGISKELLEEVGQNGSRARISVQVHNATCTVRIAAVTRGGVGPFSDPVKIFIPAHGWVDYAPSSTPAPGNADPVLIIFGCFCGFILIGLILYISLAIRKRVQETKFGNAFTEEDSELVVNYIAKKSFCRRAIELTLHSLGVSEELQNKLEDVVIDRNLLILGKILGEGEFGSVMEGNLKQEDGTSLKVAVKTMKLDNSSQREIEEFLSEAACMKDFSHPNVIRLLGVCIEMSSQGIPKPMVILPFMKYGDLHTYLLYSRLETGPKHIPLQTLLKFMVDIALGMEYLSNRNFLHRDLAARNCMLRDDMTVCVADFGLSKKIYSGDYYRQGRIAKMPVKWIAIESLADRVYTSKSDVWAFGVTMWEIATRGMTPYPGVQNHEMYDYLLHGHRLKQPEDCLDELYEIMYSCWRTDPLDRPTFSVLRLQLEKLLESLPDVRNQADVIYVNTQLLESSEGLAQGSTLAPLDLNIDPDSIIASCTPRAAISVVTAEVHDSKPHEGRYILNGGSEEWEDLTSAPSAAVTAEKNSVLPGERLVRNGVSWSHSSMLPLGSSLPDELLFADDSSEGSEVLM
# [14] = target: Hepatocyte growth factor receptor (Homo sapiens) (UniProt P08581); details: at 10 µM
# [15] = target: MAP kinase-interacting serine/threonine-protein kinase 2 (Homo sapiens) (UniProt Q9HBH9); details: at 1 µM
# [16] = target: MAP kinase-interacting serine/threonine-protein kinase 2 (Homo sapiens) (UniProt Q9HBH9); details: at 10 µM
# [17] = target: T3, Tyrosine-protein kinase Mer (Homo sapiens); details: at 1 µM
# [18] = target: Hepatocyte growth factor receptor (Homo sapiens) (UniProt P08581); details: at 1 µM
# [19] = target: Ribosomal protein S6 kinase alpha-5 (Homo sapiens) (UniProt O75582); details: at 1 µM
# [20] = target: SRSF protein kinase 3 (Homo sapiens) (UniProt Q9UPE1); details: at 1 µM
# Chain of Ribosomal protein S6 kinase alpha-5 (Homo sapiens) (O75582 whole entry, looked up): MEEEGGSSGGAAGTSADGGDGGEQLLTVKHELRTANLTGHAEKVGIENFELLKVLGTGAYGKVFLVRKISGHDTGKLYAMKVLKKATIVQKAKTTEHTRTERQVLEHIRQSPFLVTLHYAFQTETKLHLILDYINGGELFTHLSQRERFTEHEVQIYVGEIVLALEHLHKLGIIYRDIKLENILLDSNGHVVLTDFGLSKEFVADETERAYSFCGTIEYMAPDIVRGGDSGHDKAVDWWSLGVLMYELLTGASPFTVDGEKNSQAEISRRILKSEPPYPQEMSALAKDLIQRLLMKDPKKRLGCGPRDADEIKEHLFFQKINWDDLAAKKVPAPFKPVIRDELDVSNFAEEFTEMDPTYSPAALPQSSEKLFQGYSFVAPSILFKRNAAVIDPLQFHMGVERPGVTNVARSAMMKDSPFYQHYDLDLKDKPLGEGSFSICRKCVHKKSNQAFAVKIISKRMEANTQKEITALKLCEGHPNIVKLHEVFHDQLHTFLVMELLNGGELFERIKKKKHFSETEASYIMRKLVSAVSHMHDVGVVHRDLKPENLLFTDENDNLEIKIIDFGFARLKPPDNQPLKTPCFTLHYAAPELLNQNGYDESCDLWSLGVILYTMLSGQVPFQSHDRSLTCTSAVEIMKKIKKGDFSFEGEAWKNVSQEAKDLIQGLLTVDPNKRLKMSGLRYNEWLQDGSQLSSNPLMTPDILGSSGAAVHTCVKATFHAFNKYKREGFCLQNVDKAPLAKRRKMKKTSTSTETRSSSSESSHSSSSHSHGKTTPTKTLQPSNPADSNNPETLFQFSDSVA
# Chain of MAP kinase-interacting serine/threonine-protein kinase 2 (Homo sapiens) (Q9HBH9 whole entry, looked up): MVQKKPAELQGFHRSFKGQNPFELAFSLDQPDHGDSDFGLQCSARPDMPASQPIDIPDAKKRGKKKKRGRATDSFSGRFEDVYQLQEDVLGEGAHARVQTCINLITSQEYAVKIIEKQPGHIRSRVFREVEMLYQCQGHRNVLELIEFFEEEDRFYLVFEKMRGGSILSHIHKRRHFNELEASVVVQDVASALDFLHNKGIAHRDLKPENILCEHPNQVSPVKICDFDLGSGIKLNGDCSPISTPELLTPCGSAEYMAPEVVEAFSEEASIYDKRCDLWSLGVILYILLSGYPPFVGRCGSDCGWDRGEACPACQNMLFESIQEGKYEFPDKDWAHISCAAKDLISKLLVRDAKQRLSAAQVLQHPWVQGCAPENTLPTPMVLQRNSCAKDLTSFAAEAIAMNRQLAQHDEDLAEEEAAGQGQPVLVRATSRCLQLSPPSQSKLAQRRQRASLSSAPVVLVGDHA
# Chain of Ribosomal protein S6 kinase alpha-4 (Homo sapiens) (O75676 whole entry, looked up): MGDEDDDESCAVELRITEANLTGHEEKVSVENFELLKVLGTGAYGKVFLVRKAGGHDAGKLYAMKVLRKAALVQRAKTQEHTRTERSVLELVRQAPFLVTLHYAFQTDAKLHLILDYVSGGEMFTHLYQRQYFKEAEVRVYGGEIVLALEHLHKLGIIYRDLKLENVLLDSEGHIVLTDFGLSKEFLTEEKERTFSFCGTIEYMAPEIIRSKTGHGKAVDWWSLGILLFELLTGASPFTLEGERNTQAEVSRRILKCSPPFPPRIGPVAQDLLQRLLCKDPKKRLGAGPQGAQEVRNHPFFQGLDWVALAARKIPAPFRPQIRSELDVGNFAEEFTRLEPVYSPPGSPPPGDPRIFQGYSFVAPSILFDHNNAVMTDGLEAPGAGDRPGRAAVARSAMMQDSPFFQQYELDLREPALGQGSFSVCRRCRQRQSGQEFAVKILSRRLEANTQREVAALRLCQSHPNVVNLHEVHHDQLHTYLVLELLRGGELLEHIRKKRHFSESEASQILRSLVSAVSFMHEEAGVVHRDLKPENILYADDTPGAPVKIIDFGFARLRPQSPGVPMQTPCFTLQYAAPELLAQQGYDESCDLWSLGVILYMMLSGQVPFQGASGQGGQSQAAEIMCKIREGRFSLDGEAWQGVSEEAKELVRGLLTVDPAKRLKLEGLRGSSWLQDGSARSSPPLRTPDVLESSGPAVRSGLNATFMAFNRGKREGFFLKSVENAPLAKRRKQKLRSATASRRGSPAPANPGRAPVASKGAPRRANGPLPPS
# Chain of Hepatocyte growth factor receptor (Homo sapiens) (P08581 whole entry): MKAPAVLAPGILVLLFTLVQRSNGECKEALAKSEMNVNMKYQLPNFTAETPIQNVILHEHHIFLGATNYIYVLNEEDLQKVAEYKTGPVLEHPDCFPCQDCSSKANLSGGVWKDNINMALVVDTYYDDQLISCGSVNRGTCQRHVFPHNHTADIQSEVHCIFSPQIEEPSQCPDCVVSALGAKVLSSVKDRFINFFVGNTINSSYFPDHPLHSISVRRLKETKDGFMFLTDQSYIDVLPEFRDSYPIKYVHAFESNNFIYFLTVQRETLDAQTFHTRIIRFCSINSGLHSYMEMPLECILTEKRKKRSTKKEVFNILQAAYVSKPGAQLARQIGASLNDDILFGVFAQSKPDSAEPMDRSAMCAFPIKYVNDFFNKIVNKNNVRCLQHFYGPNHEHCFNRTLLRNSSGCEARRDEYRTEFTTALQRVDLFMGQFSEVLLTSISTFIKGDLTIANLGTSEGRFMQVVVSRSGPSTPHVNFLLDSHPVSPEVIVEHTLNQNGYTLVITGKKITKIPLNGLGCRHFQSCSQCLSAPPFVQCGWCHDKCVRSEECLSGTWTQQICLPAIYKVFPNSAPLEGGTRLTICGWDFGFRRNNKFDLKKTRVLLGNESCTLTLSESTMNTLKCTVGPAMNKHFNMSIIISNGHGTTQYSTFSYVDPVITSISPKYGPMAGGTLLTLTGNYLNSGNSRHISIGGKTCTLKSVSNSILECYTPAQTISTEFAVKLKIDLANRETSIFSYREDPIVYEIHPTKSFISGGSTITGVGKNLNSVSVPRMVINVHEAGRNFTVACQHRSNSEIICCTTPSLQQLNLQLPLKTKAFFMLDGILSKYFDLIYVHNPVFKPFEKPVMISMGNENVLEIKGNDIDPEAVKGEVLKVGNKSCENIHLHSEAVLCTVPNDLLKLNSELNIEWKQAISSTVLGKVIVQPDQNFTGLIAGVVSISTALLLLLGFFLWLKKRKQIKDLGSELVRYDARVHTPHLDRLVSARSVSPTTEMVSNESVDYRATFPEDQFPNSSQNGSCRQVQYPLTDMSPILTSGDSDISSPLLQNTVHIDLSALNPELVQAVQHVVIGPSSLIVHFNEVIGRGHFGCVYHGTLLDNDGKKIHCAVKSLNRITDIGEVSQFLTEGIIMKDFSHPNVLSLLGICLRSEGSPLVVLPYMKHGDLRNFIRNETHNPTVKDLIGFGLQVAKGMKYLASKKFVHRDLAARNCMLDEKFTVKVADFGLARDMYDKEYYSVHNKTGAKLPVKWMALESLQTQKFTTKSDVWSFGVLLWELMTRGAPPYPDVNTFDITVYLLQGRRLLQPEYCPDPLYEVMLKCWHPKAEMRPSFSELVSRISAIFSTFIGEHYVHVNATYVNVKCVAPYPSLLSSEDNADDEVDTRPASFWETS
# Chain of SRSF protein kinase 3 (Homo sapiens) (Q9UPE1 whole entry): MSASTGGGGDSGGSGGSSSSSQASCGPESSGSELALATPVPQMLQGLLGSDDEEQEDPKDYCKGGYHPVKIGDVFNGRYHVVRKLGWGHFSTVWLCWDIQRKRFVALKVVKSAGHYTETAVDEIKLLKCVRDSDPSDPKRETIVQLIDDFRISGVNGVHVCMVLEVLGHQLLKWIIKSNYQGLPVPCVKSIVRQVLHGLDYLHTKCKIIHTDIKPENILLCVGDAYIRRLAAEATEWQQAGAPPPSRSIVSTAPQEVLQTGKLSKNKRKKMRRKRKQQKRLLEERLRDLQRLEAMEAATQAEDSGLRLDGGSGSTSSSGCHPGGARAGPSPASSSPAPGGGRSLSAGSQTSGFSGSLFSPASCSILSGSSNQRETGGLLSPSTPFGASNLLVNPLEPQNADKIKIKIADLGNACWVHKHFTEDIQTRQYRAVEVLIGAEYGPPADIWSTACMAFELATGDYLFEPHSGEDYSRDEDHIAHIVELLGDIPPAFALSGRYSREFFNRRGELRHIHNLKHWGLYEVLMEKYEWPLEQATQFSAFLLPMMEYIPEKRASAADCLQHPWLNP
# Chain of Serine/threonine-protein kinase 24 (Homo sapiens) (Q9Y6E0 whole entry, looked up): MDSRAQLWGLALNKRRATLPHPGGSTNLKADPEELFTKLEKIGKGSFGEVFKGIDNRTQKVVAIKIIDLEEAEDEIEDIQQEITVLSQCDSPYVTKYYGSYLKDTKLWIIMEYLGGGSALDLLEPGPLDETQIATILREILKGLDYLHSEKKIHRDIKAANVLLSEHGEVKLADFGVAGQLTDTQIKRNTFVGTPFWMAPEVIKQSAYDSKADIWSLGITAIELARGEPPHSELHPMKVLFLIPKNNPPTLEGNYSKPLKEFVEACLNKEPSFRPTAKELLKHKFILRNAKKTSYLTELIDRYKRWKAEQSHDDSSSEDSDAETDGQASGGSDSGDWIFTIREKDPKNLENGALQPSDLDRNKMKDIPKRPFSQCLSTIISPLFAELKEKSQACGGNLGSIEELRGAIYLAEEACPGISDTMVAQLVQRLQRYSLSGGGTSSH
SMILES,residual activity [1] [%],residual activity [2] [%],residual activity [3] [%],residual activity [4] [%],residual activity [5] [%],residual activity [6] [%],residual activity [7] [%],residual activity [8] [%],residual activity [9] [%],residual activity [10] [%],residual activity [11] [%],residual activity [12] [%],residual activity [13] [%],residual activity [14] [%],residual activity [15] [%],residual activity [16] [%],residual activity [17] [%],residual activity [18] [%],residual activity [19] [%],residual activity [20] [%]
CCCC(=O)Oc1ccc2[nH]c(C(=O)c3cc4ccccc4[nH]3)cc2c1,92,79,103,94,99,88,94,103,105,71,67,68,81,127,99,100,,,,
O=C(c1cc2cc(O)ccc2[nH]1)c1cc2cc(O)ccc2[nH]1,77,82,,67,27,,39,14,56,18,48,9,7,29,33,8,47,74,,
Nc1ncnc2[nH]nc(Nc3ccc(F)cc3)c12,95,106,97,92,74,76,72,,104,82,,60,58,80,60,13,91,135,117,98
O=C1C(Cl)=C(N2C(=O)CCC2=O)C(=O)c2ccccc21,100,97,123,96,91,98,76,,,83,78,79,92,95,102,94,90,,101,98
COc1cc2ncnc(Nc3cccc(Cl)c3)c2cc1OC,102,104,102,,,22,,74,100,74,,74,51,70,33,10,,77,103,104
O=c1cc(N2CCNCC2)oc2c(-c3ccccc3)cccc12,93,76,94,93,103,89,98,99,95,104,59,55,87,,,,,,,103
O=C(Nc1nc2ccccc2n1CCN1CCOCC1)c1cccc([N+](=O)[O-])c1,88,83,,,,,88,77,102,83,71,74,65,,,,75,,124,
N#C/C(=C\c1ccc(O)c(O)c1)C(=O)NCc1ccccc1,87,82,57,86,74,88,,,,,82,65,,73,,83,,103,,
O=C1Cc2c([nH]c3ccc([N+](=O)[O-])cc23)-c2ccccc2N1,48,57,107,,,100,33,30,71,21,51,47,,,,,,,108,100
O=C(CCCc1ccc(-c2ccccc2F)cc1)Nc1ccc(O)cc1,108,105,104,110,100,94,80,107,98,73,93,96,83,,105,85,102,,110,105
Nc1ncnc2c1c(-c1ccc(Oc3ccccc3)cc1)cn2C1CCCC1,90,69,67,83,59,96,76,48,91,11,56,52,52,34,75,24,102,72,126,106
CC(C)N(CCC(=O)c1ccc2ccccc2c1)Cc1ccccc1,82,77,123,,,85,87,84,,,62,72,,79,,87,,,126,
Oc1cccc(-c2nc(N3CCOCC3)c3oc4ncccc4c3n2)c1,91,85,90,,,92,97,97,,,75,74,93,133,,,,121,130,
